High-throughput results as filed in PubChem.
aSyn UTR act = Activators via SNCA 5'UTR binding, MLPCN; alpha-synuclein 5'UTR reporter, activators screen; activity score, % (tested at 7.5 µM), hits read low; 300,000 tested, 7.1% active; AID 1814, 2009; in the data active means activity score below about -60%
Of the large screens only hits and unclear results are named; the others gave an inactive call. Only a sample is shown.

COc1ncccc1-c1nnn(-c2ccc(F)cc2)n1	aSyn UTR act -97
CCCCNC(=S)N=Nc1c(O)[nH]c2ccccc12	aSyn UTR act -81.3
N/C(=N\N=C\c1cccc(O)c1)c1nonc1N	aSyn UTR act -106
O=C(CCCc1cccs1)Nc1nc2c(s1)CCCC2	aSyn UTR act -171
Cc1cc(=O)[nH]c(N=N/C(=N/Nc2ccc(O)cc2)c2ccccc2)n1	aSyn UTR act -100
Nc1nonc1-n1nnc(C(=O)N/N=C/c2ccc(OCc3ccccc3)cc2)c1CN1CCCCC1	aSyn UTR act -112
CCOc1ccc(-c2cn(-c3cccc(SC)c3)c(=O)[nH]2)cc1	aSyn UTR act -72
O=C(Nc1ccc(-c2nc3cc(Cl)ccc3o2)cc1)C1CCCO1 (stereo not drawn)	aSyn UTR act -81.0
O=C(O)c1ccc(N/N=C/C=C/c2ccccc2[N+](=O)[O-])cc1	aSyn UTR act -127
O=C(Nc1nc2ccccc2[nH]1)C1CCC1	aSyn UTR act -104
COc1ccc(CCNCC(O)Cn2c3ccccc3c3ccccc32)cc1OC (stereo not drawn)	none
CCCCNC(=O)C1CCN(Cc2ccc(OCc3ccccc3)cc2)CC1	aSyn UTR act -219
O=C(NC(=S)Nc1ccc(Cl)cn1)C12CC3CC(CC(C3)C1)C2	aSyn UTR act -162
COc1ccc(-c2cc3c(=O)n(CC(=O)NCc4ccc(F)cc4)ncn3n2)cc1	aSyn UTR act -75
Cc1cc(C(=O)CSc2nnnn2-c2ccccc2)c(C)n1-c1ccc2c(c1)OCO2	aSyn UTR act -91
Clc1ccc(-c2nnc(CCc3ccccc3)o2)c(Cl)c1	aSyn UTR act -155.4
CCOc1ccc(Nc2n[nH]c(=S)s2)cc1	aSyn UTR act -112.1
O=C(C1=NN[C@@H]2C(=O)N(c3cccc(F)c3)C(=O)[C@H]12)c1ccc2ccccc2n1	aSyn UTR act -79
Cc1ccc(NC(=O)c2oc3ccccc3c2NC(=O)C2CCCO2)cc1C (stereo not drawn)	aSyn UTR act -169
O=C(Nc1cccc(Cl)c1)c1ccc2ncsc2c1	aSyn UTR act -266.2
COc1ccc(-c2cc(=O)c3ccccc3o2)cc1	aSyn UTR act -216
Cc1ccc(C(=O)c2cc3ccccc3o2)cc1[N+](=O)[O-]	aSyn UTR act -119
COc1ccc(NC(=O)/C=C/c2ccco2)cn1	aSyn UTR act -237
O=C(N/N=C/c1ccsc1)c1ccccn1	aSyn UTR act -92
CCOC(=O)c1ccc2c(c1)NCc1cccc(OC)c1O2	aSyn UTR act -128.6
Cc1ccn2cc(C(=O)Nc3ccccc3N3CCOCC3)nc2c1	aSyn UTR act -90
COc1cccc(Nc2nc3ccc(OC)cc3s2)c1	aSyn UTR act -168.2
O=c1c2c3nc4ccccc4nc3n(/N=C/c3ccccn3)c2ncn1-c1ccccc1	aSyn UTR act -238
COC1=C(Nc2ccc(C)cc2)C(=O)c2ccccc2C1=O	aSyn UTR act -156.3
Nc1cc2nc[nH]c2cc1N	aSyn UTR act -100
Cc1c(OCC(=O)NC2CC(C)(C)NC(C)(C)C2)ccc2c1oc(=O)c1ccccc12	aSyn UTR act -106.6
CCOC(=O)c1csc(NC(=O)C2CCCCC2)n1	aSyn UTR act -103
O=C(Nc1cccnc1)c1cc2c(ccc3ccccc32)o1	aSyn UTR act -104
COc1ccc(Nc2nc3ccccc3s2)cc1	aSyn UTR act -159.5
O=C(CCc1ccccc1)Nc1ccccc1[N+](=O)[O-]	aSyn UTR act -83
Cc1cc(C)c2c(CCl)cc(=O)oc2c1	none
CC(C)c1ccc(OCc2nc(-c3ccccn3)no2)c(Br)c1	aSyn UTR act -67.5
N/C(Cc1cccs1)=N\OC(=O)COc1ccc(Cl)cc1Cl	aSyn UTR act -154.2
Cc1ccc(N=C2NC(=O)/C(=C/c3cccn3C)S2)cc1	aSyn UTR act -80
Cc1ccc(NC(=O)c2ccc3c(c2)OCCO3)cc1C	none
Cn1cccc1/C=C1\SC(=Nc2cccc(O)c2)NC1=O	aSyn UTR act -241
CCOc1ccc(C(=O)Cc2cc(OC)c(OC)cc2[N+](=O)[O-])cc1	aSyn UTR act -80
Cc1cnc(NC(=O)c2ccncc2)s1	aSyn UTR act -65
O=C(CC(SCc1ccco1)c1ccc(O)cc1)c1cccs1 (stereo not drawn)	aSyn UTR act -168
CCOc1ccc(NC(=O)Nc2cc(C)ccc2F)cc1	aSyn UTR act -199
NC(=NCc1ccco1)NC(=O)c1ccc(Cl)cc1	aSyn UTR act -128
N/C(=N\OC(=O)c1cccc(Cl)c1)c1ccncc1	aSyn UTR act -87
O=C(c1ccccc1)n1c(=S)nc2ccccn21	aSyn UTR act -124
COc1ccc(C(=O)c2c(C(F)(F)F)oc3c2C(=O)c2ccccc2C3=O)cc1	none
Cc1c(C(=O)O)cccc1-c1ccc(C=O)o1	aSyn UTR act -80
Cc1cc(C)nc(SCc2ccc(C(=O)N/N=C/c3cccc(O)c3O)cc2)n1	none
Cn1nc(C(F)(F)F)cc1-c1ccc(S(N)(=O)=O)s1	aSyn UTR act -122.8
N#C/C(=C(/O)c1cccs1)c1nc2ccccc2[nH]1	aSyn UTR act -102
c1ccc(CNc2ncnc3c2oc2ccccc23)nc1	aSyn UTR act -171
CCCc1cc(-c2nc(N)ncc2-c2ccc3c(c2)OCCCO3)c(O)cc1OC	none
O=C(Nc1ccc2c(c1)Cc1ccccc1-2)c1ccncc1	aSyn UTR act -133.9
O=C(/C=C/c1cccs1)c1ccc(NC(=O)c2cccc(Br)c2)cc1	aSyn UTR act -85
COc1cc(/C=N\NC(=O)c2ccc(C)nc2)ccc1OC(=O)c1ccc2c(c1)OCO2	aSyn UTR act -67
CCCOc1ccc(-c2cnc(N)s2)cc1	aSyn UTR act -157.9
Cc1ccc(NC(=O)C2C3C=CC4(CN(Cc5cccnc5)C(=O)C24)O3)cc1 (stereo not drawn)	aSyn UTR act -80
CCn1c(-c2cccnc2Cl)nc2cc(Cl)c(Cl)cc21	aSyn UTR act -119
COCCNC(=O)c1cc2sc3ccccc3c2s1	aSyn UTR act -175
Cc1cccc(-c2noc(-c3ccno3)n2)c1	aSyn UTR act -121
COc1cccc(CSc2nc3ccccc3cc2C=O)c1	none
Nc1c(-c2ccc(Cl)cc2)cnn1-c1cccc([N+](=O)[O-])c1	aSyn UTR act -134
N/C(=N\OC(=O)c1ccco1)c1cccc([N+](=O)[O-])c1	aSyn UTR act -210
CN(Cc1ccsc1)C(=O)CCc1nnc(CCCc2ccccc2)o1	aSyn UTR act -119
O=C(CN1CCN(Cc2ccccc2)CC1)N/N=C/C=C/c1ccco1	aSyn UTR act -95
O=C(Nc1nc2ccc(F)cc2s1)c1ccccn1	none
CCOc1ccc(C(=O)COC(=O)Cc2n[nH]c(=O)c3ccccc23)cc1	aSyn UTR act -87.2
CCC(C)Nc1nc(N)c([N+](=O)[O-])c(NC2CCCCC2)n1 (stereo not drawn)	none
CCOC(=O)c1sc(NC(=O)Nc2ccc(Cl)cc2)nc1C	aSyn UTR act -175
CCNC(=S)NNC(=O)c1cc(-c2cccc(C)c2)nc2ccccc12	aSyn UTR act -115.6
O=C(COc1ccc2c(c1)OCO2)Nc1ccc(Cl)cn1	aSyn UTR act -141.6
COc1ccc(C)cc1NC(=O)CNC(c1ccccc1)c1ccc(C)cc1 (stereo not drawn)	none
CN1CCN(c2ccccc2NC(=O)c2cc3c(s2)-c2ccccc2OC3)CC1	aSyn UTR act -71
O=C(O)CCCN1C(=O)/C(=C\c2ccco2)SC1=S	aSyn UTR act -141.5
Cc1cc(C(=O)Nc2ccc(OCc3ccccc3)cc2)c(C)o1	aSyn UTR act -134
